Assay results reported in PubChem BioAssay (NCI).
The panel holds about 79,000 compounds, 15% with a hit somewhere; the sample as a whole holds those more often. A number with no mark means an inactive call. Activity calls are given as the source filed them. No stated cut-off is given here; in the data, active means growth inhibition above about 70%; inactive means the rest.

What was measured:
[1] = NCI Yeast Anticancer Drug Screen. Data for the rad50 strain (AID 155);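 further: 0% = growth of vehicle-only cultures of the same strain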; conditions: S. cerevisiae rad50 strain growth inhibition, stronger effect = higher value
Summary of the method: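 Readout: growth inhibition relative to vehicle-treated cultures. Compound exposure was carried out in a genetically defined yeast strain deficient in DNA damage repair.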

[2] = NCI Yeast Anticancer Drug Screen. Data for the mec2-1 strain (AID 157); conditions: S. cerevisiae mec2-1 strain, stronger effect = higher value
Summary of the method: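 Using mec2-1 yeast: add compound, measure growth, express inhibition versus vehicle-treated cultures.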

[3] = NCI Yeast Anticancer Drug Screen. Data for the sgs1 mgt1 strain (AID 161);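 further: 0% = growth of cultures given vehicle only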; conditions: S. cerevisiae sgs1 mgt1 strain, stronger effect = higher value
Summary of the method: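 Growth of a repair-deficient yeast mutant was monitored after compound treatment and expressed as inhibition relative to vehicle-treated cultures.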

[4] = NCI Yeast Anticancer Drug Screen. Data for the cln2 rad14 strain (AID 165);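 further: 0% = growth equal to vehicle treated cultures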; conditions: S. cerevisiae cln2 rad14 strain, stronger effect = higher value
Summary of the method: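 Yeast strain cln2 rad14, bearing defects in cell cycle control and DNA repair, serves as the test system; values reflect growth inhibition compared with vehicle.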

[5] = NCI Yeast Anticancer Drug Screen. Data for the bub3 strain (AID 167); conditions: S. cerevisiae bub3 mutant strain, stronger effect = higher value
Summary of the method: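 Readout: yeast growth inhibition, expressed relative to vehicle-only wells. The test organism is a mutant strain from a panel with lesions in DNA repair or checkpoint genes.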

[6] = NCI Yeast Anticancer Drug Screen. Data for the mlh1 rad18 strain (AID 175); conditions: S. cerevisiae mlh1 rad18 strain growth inhibition, stronger effect = higher value
Summary of the method: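 Steps: expose repair-defective yeast to compound; measure growth; express inhibition against vehicle-treated controls.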

[7] = at 5.0 µM (retest, dose inferred, filed as 0.5)
[8] = at 50.0 µM (retest, dose inferred, filed as 5.0)

Structure (SMILES) | growth inhibition [1, 7] | growth inhibition [1, 8] | growth inhibition ([1]; at 50.0 µM) | growth inhibition [2, 7] | growth inhibition [2, 8] | growth inhibition ([2]; at 50.0 µM) | growth inhibition [3, 7] | growth inhibition [3, 8] | growth inhibition ([3]; at 50.0 µM) | growth inhibition [4, 7] | growth inhibition [4, 8] | growth inhibition ([4]; at 50.0 µM) | growth inhibition [5, 7] | growth inhibition [5, 8] | growth inhibition ([5]; at 50.0 µM) | growth inhibition [6, 7] | growth inhibition [6, 8] | growth inhibition ([6]; at 50.0 µM)
Cc1csc2[n+]1C(=O)/C(=C\c1ccc([N+](=O)[O-])cc1)S2 | 30% | 74% (active) | 69.6% | 21% | 71% (active) | 56.2% | 32% | 80% (active) | 50.3% | 7% | 67% | 57.5% | 26% | 76% (active) | 46.9% | 24% | 82% (active) | 78.3% (active)
COC(=O)N/N=C(/CC1(O)C(=O)Nc2ccccc21)c1ccc(Cl)cc1Cl (configuration not stated) | 21% | 97% (active) | 97.5% (active) | 10% | 97% (active) | 98.5% (active) | 32% | 97% (active) | 98.2% (active) | 12% | 97% (active) | 92.3% (active) | 8% | 97% (active) | 96.8% (active) | 19% | 94% (active) | 97.8% (active)
COc1c(C(=O)/C(=N/Nc2ccccc2)C(C)=O)c(O)c(OC)c2occc12 | -2% | 94% (active) | 45.7% | -18% | 87% (active) | 52.5% | -39% | 82% (active) | 73.2% (active) | -19% | 91% (active) | 33% | -32% | 92% (active) | 47.8% | 2% | 90% (active) | 68.8%
O=C1Nc2ccccc2SC1c1ccccc1 (configuration not stated) | 3% | 97% (active) | 98.2% (active) | 15% | 99% (active) | 99.6% (active) | -2% | 99% (active) | 99.5% (active) | 10% | 99% (active) | 98.8% (active) | 19% | 98% (active) | 99.3% (active) | 10% | 99% (active) | 98.8% (active)
CCCCCCCCCCCCCCCCOC(=O)C[n+]1ccc(C(N)=O)cc1 | -2% | 97% (active) | 98% (active) | -8% | 99% (active) | 98.1% (active) | 21% | 94% (active) | 98.9% (active) | 0% | 72% (active) | 69.3% | -3% | 97% (active) | 93% (active) | 32% | 96% (active) | 98.2% (active)
C/C(O)=C(/C=N/C(=S)Nc1ccc(S(N)(=O)=O)cc1)C(=O)Nc1ccccc1C | 0% | 18% | 79.7% (active) | -10% | -4% | 81.7% (active) | -5% | -2% | 68.8% | -14% | 6% | 81.3% (active) | -13% | -6% | 67.5% | 3% | -15% | 89.4% (active)
N#CC(C(=O)CCCC(=O)Nc1cccc([N+](=O)[O-])c1)c1cccc2ccccc12 (configuration not stated) | 8% | 10% | 32.5% | 18% | 3% | 22.1% | 8% | 7% | 17.1% | 4% | 11% | 22.6% | 4% | 2% | 6.2% | 5% | 18% | 31.2%
COc1ccc(Cl)c(-c2cc(OC)c(N=N/C(=N/Nc3ccc([N+](=O)[O-])cc3)c3ccc([N+](=O)[O-])cc3)cc2Cl)c1 | 95% (active) | 19% | 70.9% (active) | 98% (active) | 4% | 45.5% | 44% | -18% | 60.2% | 74% (active) | 0% | 50.2% | 99% (active) | 5% | 44.5% | 98% (active) | 17% | 76.1% (active)
O=C(O)/C=C/c1ccc(Cl)cc1Cl | 6% | 95% (active) | 89.5% (active) | -8% | 56% | 33.5% | 2% | 39% | 65.8% | 1% | 57% | 37.8% | 41% | 85% (active) | 74.3% (active) | 6% | 94% (active) | 92.6% (active)
CC(=O)N(C)c1ccc2c(c1)Cc1ccccc1-2 | 2% | 34% | 42.6% | 1% | 21% | 27.4% | 1% | 36% | 42.7% | -2% | 16% | 14.8% | 16% | 86% (active) | 58.3% | -2% | 30% | 23.1%
CN1C(=O)[C@@H]2N(N(C)C1=O)[C@@]1(Br)C(=O)N(C)C(=O)[C@@]21Br | 18% | 78% (active) | 92.5% (active) | 4% | 57% | 79% (active) | 18% | 84% (active) | 87.8% (active) | 4% | 24% | 67.8% | 1% | 53% | 94.5% (active) | 14% | 91% (active) | 97.8% (active)
CSc1ccc(/C=C2\CN(C)C/C(=C\c3ccc(SC)cc3)C2=O)cc1 | 43% | 52% | 73.5% (active) | -7% | 32% | 70% (active) | 36% | 61% | 91.6% (active) | 34% | 33% | 68.4% | 25% | 45% | 44% | 29% | 15% | 82.8% (active)
CCOC(=O)/C=C(\CC(=O)OCC)C(=O)OCC | -3% | 3% | 99.5% (active) | -1% | -8% | 99.7% (active) | -1% | 5% | 99.2% (active) | -3% | -6% | 13.4% | 4% | 25% | 99.5% (active) | -3% | -2% | 99.3% (active)
N#C/C(=C\c1cc(Cl)cc(Cl)c1O)C(/C(C#N)=C/c1cc(Cl)cc(Cl)c1O)c1ccc2c(c1)OCO2 (configuration not stated) | 64% | 98% (active) | 90.8% (active) | 48% | 99% (active) | 93.5% (active) | 75% (active) | 100% (active) | 93.2% (active) | 44% | 97% (active) | 91.8% (active) | 74% (active) | 99% (active) | 92.1% (active) | 80% (active) | 99% (active) | 90.8% (active)
COc1ccc(Br)c2c1CC(C(=O)O)CC2 (configuration not stated) | -29% | -23% | 8% | -26% | 26% | 4.05% | -33% | -22% | -10.1% | 6% | 6% | -17.2% | -13% | 13% | 11.9% | -20% | -19% | 2.8%
CC12CC(O)C3C(CCC4CCCCC43C)C1CC/C2=N/O (configuration not stated) | 47% | -10% | 86.6% (active) | 45% | 7% | 91.2% (active) | 27% | 1% | 93.3% (active) | 8% | -6% | 50.8% | 10% | -5% | 93.9% (active) | 52% | 5% | 94.6% (active)
CC(C)N(C(=O)C12C3C4C5(C#N)C3C1(C#N)C5C42I)C(C)C (configuration not stated) | 41% | 41% | 82% (active) | 22% | 22% | 48% | 13% | 13% | 31.6% | 12% | 12% | 68.5% | 17% | 17% | 91.5% (active) | 11% | 11% | 46.4%
CCOC(=O)c1cc(Cl)nc2ccc(OC)cc12 | -3% | -30% | 0.05% | -3% | -30% | 9.35% | -4% | -31% | 20.3% | 0% | -41% | 40.9% | 6% | -12% | 49.4% | -2% | -25% | 15.4%
Fc1ccc(NC2=NCCN=C(Nc3ccc(F)cc3)SS2)cc1 | 0% | 70% (active) | 85% (active) | 6% | 66% | 86.5% (active) | 4% | 69% | 86% (active) | -9% | 77% (active) | 69.8% | 6% | 76% (active) | 88% (active) | 29% | 85% (active) | 80.8% (active)
